Rows were chosen to be rich in hits. Some 17% of all compounds tested hit in one or more screens of this group.
TGFb SMAD3 inh = qHTS for Inhibitors of TGF-b; HepG2 CAGA-GFP TGF-b/SMAD3 reporter, GFP fluorescence, 18 h; TGF-beta stimulated, 500 pg/mL final; Potency, µM (series often up to 46.1 µM), for inactives: at the highest dose activity, negative = inhibition, most hits filed as inhibitors; 410,000 tested, 1.2% active; AID 588855, 2011; also: % is scaled to controls: 0 for no effect and ±100 for the full control effect; nearly all actives have a fitted effect of over 65% in size
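Cell-based qHTS in HEPG2 carrying a CAGA-GFP Smad reporter; compounds added before 500 pg/mL final TGF-beta, 18 h incubation at 37 degrees C, GFP fluorescence quantified per cell by imaging cytometry.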
HT1080 IDH1KD tx = qHTS for induction of synthetic lethality in tumor cells producing 2HG: qHTS for the HT-1080-IDH1KD cell line; HT-1080 IDH1 knockdown viability, ATP luminescence, 48 h; Potency, µM (series often up to 46.1 µM), without a hit: at the highest dose activity, negative = toxicity, hits mostly cytotoxic; 360,000 tested, 2% active;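 also: 0% = DMSO wells and -100% = cell-free medium wells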
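Luminescent ATP read-out (CellTiter-Glo, 10 min at room temperature) after 48 h compound exposure at 37 °C gave viability of IDH1-knockdown HT-1080 cells. Activity was normalised to DMSO and cell-free wells, then fitted as concentration-response curves.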
HepG2 viability = qHTS for Inhibitors of TGF-b: Cytotox Counterscreen; HepG2 CAGA-GFP viability, ATP luminescence, 18 h; Potency, µM (highest dose often 46.1 µM), without a hit: top-dose activity change, negative = cytotoxicity, most hits filed as cytotoxic; 410,000 tested, 0.76% active
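HepG2 CAGA-GFP cells (1000/well, DMEM with 1% FBS) received compound, then TGF-beta at 500 pg/mL final, and were incubated 18 hours at 37 degrees C. Viability was read by CellTiter-Glo luminescence. Media-only wells were set as complete cell-killing and DMSO as no toxicity.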
HT1080NT lethal = qHTS for induction of synthetic lethality in tumor cells producing 2HG: qHTS for the HT-1080-NT fibrosarcoma cell line. HT-1080-NT fibrosarcoma viability, CellTiter-Glo ATP luminescence, 48 h. Potency, µM (titrated, usually from 46.1 µM), without a hit: top-dose activity, negative = less viability, most hits filed as cytotoxic. 360,000 tested, 1.6% active. AID 686970, 2013;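 also: NT is the 2HG producing partner of a matched IDH1 knockdown line; 0% = DMSO-treated cells and -100% = media-only wells without cells; nearly all actives have a fitted effect of over 55% in size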
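Compounds were tested in concentration-response format on HT-1080-NT cells for 48 hours at 37 degrees C. Cell viability came from CellTiter-Glo luminescence; curves were classified by r2, response magnitude and activity.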
TDP1 cell noCPT = qHTS for Inhibitors of human tyrosyl-DNA phosphodiesterase 1 (TDP1): qHTS in cells in absence of CPT; 420,000 tested, 15% active; DT40 Tdp1-/- hTDP1 cells, no CPT, ATP luminescence, 48 h; Potency, µM (titrated, usually from 46.2 µM), without a hit: at the highest dose activity change, negative = growth inhibition, hits mostly inhibitors; AID 686978, 2013; also: % is scaled to controls: 0 for no effect and ±100 for the full control effect; nearly all actives have a fitted effect of over 55% in size
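Readout: luminescence from CellTiter-Glo after 30 min in the dark at RT. Cells: DT40 Tdp1-/- with stable hTDP1, 400/well. Exposure: compounds alone, ≥48 hr, 37 °C.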
DT40 TDP1 CPT = qHTS for Inhibitors of human tyrosyl-DNA phosphodiesterase 1 (TDP1): qHTS in cells in presence of CPT; chicken DT40 Tdp1-/-;hTDP1 cells + 20 nM CPT, ATP luminescence, 48 h; Potency, µM (titrated, usually from 46.2 µM), inactives show at the highest dose activity change, negative = growth inhibition, most hits filed as inhibitors; 420,000 tested, 12% active; AID 686979, 2013; also: % is scaled to controls: 0 for no effect and ±100 for the full control effect; nearly all actives have a fitted effect of over 55% in size
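Chicken DT40 Tdp1-/- cells complemented with human TDP1, 400 cells/well, exposed to compounds plus 20 nM camptothecin for at least 48 h at 37 C; viability read as ATP content by CellTiter-Glo luminescence.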
Numbers without * were called inactive; ? = inconclusive; · = not tested or not shown; [ ] = another dose, or the depositor's remark. Calls follow the shape of the dose curve; as a rule, active = well fitted curve in the direction sought with a large enough effect; inconclusive = small, poorly fitted or top-dose-only effect, or another doubt; inactive = no such curve, though single readings can be large; an effect the other way counts as inactive or inconclusive. Potency is read from the fitted curve at half-maximal effect.

SMILES | TGFb SMAD3 inh | HT1080 IDH1KD tx | HepG2 viability | HT1080NT lethal | TDP1 cell noCPT | DT40 TDP1 CPT
COc1cc2[nH]c(=O)n3nc(-c4ccccc4)nc3c2cc1OC | -7% | 5% | 0% | 1% | 21µM* | 23µM*
COc1cccc(COC(=O)CCNC(=O)c2ccc(Cl)cc2)c1OC | -1% | 0% | -11% | 1% | 28% | -8%
COC(=O)C[C@@H]1CC[C@H](NC(=O)Nc2ccc(F)cc2)[C@@H](CO)O1 | · | 14% | · | 15% | 14% | 4%
Cc1cc(OCC(=O)NCC(c2cccs2)N2CCOCC2)ccc1C(C)C (centres undefined) | ? | -13% | -7% | -19% | ? | ?
Cc1ccc(NC(=O)c2cc(-c3ccc(Br)s3)nc3ccccc23)cc1F | -28% | · | -31% | · | -28% | ?
COc1cccc(-n2c(Cn3nc(C(F)(F)F)cc3C)n[nH]c2=S)c1 | 0% | 33% | 1% | 6% | -17% | -2%
c1ccc(-c2nc(SCC3CCCCO3)n[nH]2)cc1 (centres undefined) | -8% | · | -5% | · | ? | 8%
CC(=O)NC(CCCN1C(=O)c2ccccc2C1=O)c1nnn(C)n1 (centres undefined) | 16% | 16% | 37% | 17% | 2% | 0%
COc1nc(OC)nc(N2CCC(C(=O)NCc3ccco3)CC2)n1 | 3% | 4% | -5% | -3% | -1% | -25%
COc1ccc(-c2[nH]c(-c3ccccc3)nc2SCC(=O)Nc2nccs2)cc1 | -17% | -7% | -20% | -7% | 23µM* | 18µM*
C/C(=N\Nc1nc(-c2ccccn2)nc2ccccc12)c1ccc(F)cc1 | ? | ? | -42% | -28% | 5.8µM* | 2.6µM*
CCCN(CCC)CCCNC(=O)C1c2cc(OC)c(OC)cc2C(=O)N(C)C1c1cccnc1 (centres undefined) | 0% | 2% | 5% | 0% | 1% | 0%
N=c1n(Cc2ccccc2)c2ccccc2n1CC(O)COc1ccc(Cl)cc1Cl (centres undefined) | ? | 12µM* | 11µM* | 29µM* | 7.3µM* | 21µM*
CS(=O)(=O)c1nc(-c2ccccc2)cc(-c2ccccc2)c1C#N | -1% | ? | 2% | 23µM* | 2.9µM* | 1.5µM*
CC1Cc2ccccc2N1C(=O)CCS(=O)(=O)c1ccc2c(c1)NC(=O)CS2 (centres undefined) | 0% | 0% | -3% | -5% | ? | 23µM*
CC(=O)C(=Nc1cccc(Cl)c1)NNc1ccccc1C | -21% | -19% | 22% | -18% | 15µM* | ?
Cc1ccc(NC(=O)CNC(C)c2ccccc2)cc1 (centres undefined) | -2% | 4% | 0% | 4% | -12% | -24%
CCc1ccccc1NC(=O)N1CCCn2nc(C)cc21 | · | · | 21% | · | -22% | 6%
CS(=O)(=O)Nc1cccc(NC(=O)C2Cc3c(-c4ccco4)ccnc3O2)c1 (centres undefined) | -6% | ? | -55% | 18µM* | 13µM* | ?
CC(Oc1ccccc1)C(=O)Nc1cccc(-c2nc3ccccc3[nH]2)c1 (centres undefined) | -3% | -3% | -20% | -6% | ? | ?
CCCCCCCCCCCCCC(=O)Nc1ccc(/C=C/c2ccnc3ccccc23)cc1 | 4% | · | -8% | · | 18µM* | 11µM*
C=CCN1C(=O)c2ccc(C(=O)N3CCC(C(N)=O)CC3)cc2C1=O | -17% | -1% | -34% | 0% | 4% | 16%
O=C1CCN(Cc2ccccc2)C=C1c1ccc(Br)cc1 | -15% | -17% | -8% | -19% | 23µM* | 18µM*
Cc1cc(C(=O)N2CCCC(C(=O)c3ccc(Oc4ccccc4)cc3)C2)n[nH]1 (centres undefined) | ? | -16% | -16% | -14% | 13µM* | 21µM*
Cc1cccnc1NC(=O)CCc1nnc2ccc(NCc3ccco3)nn12 | 7% | 8% | 9% | 5% | -2% | ?
SMILES | TGFb SMAD3 inh | HT1080 IDH1KD tx | HepG2 viability | HT1080NT lethal | TDP1 cell noCPT | DT40 TDP1 CPT
O=C(COC(=O)Cc1c[nH]c2ccccc12)Nc1c(Cl)cccc1C(F)(F)F | -3% | 0% | 8% | 2% | -5% | 9%
CCCCCc1c(-c2ccc(F)cc2F)ncn1CCc1ccccc1OC | · | ? | · | ? | 21µM* | ?
Cc1ccc(-c2csc(NC(=O)c3ccc([N+](=O)[O-])o3)n2)cc1 | -1% | -27% | 14% | 4% | ? | ?
COc1ccc(C(=O)Nc2cccc(-c3ccc4nncn4n3)c2)cc1 | 5% | ? | 1% | -9% | 15µM* | 15µM*
CN1CCN(CCOc2ccc(Cc3ccccc3)cc2)CC1 | 10% | ? | -22% | -27% | 4.6µM* | ?
CN(C)C(=O)[C@@H]1C[C@@H](Sc2nc3ccccc3[nH]2)CN1Cc1ccnc2ccccc12 | · | · | · | · | 15µM* | 16µM*
O=c1c2ccccc2[nH]c(=S)n1CCCN1CCN(c2ccccc2F)CC1 | -11% | -22% | -7% | 5% | ? | 2.9µM*
O=C1CCCN2N=C(SCC(=O)Nc3ccc(F)cc3F)SC2=N1 | -1% | 6% | -40% | -3% | ? | ?
COc1ccc(NC(=O)c2c(NCc3cccc(OC)c3)sc3c2CCCC3)cc1 | ? | · | -28% | · | 23µM* | ?
Cc1occc1C(=O)N1CCCC(N2CCN(c3cccc(C(F)(F)F)c3)CC2)C1 (centres undefined) | ? | -19% | -32% | -26% | 13µM* | 21µM*
COc1ccc(NCc2nnc(SCc3ccc(Cl)cc3)n2-c2ccccc2)cc1 | ? | -25% | -25% | ? | 18µM* | ?
Clc1cccc(CNc2ccn3nc(-c4ccccc4)cc3n2)c1 | ? | -27% | -49% | ? | 21µM* | 23µM*
Cc1ccc2nc(N3CCN(S(=O)(=O)c4ccc(C)c(Cl)c4)CC3)c(C#N)cc2c1 | -7% | ? | 6% | ? | 21µM* | 21µM*
CCOc1nc(Nc2cc(Cl)ccc2OC)nc(OCC)n1 | 7% | 13% | -4% | 2% | ? | 21µM*
Nc1ccc2c3c(ccc([N+](=O)[O-])c13)CC2 | 6% | -3% | -23% | 0% | 7.3µM* | ?
Cc1cc(F)ccc1-c1cc(C(=O)N2CCN(c3ccncc3)CC2)[nH]n1 | 3% | -8% | -25% | -19% | ? | ?
